Bioassay records: PubChem, The Scripps Research Institute Molecular Screening Center
Shown are actives, neighbours in structure and some others; about 3.5% of the full set was active somewhere.
GPR151 activ – activates the human receptor GPR151 | Q8TDV0 | PathHunter beta-arrestin GPR151 cells, luminescence | activation, % at 11.2 µM | hit rate 1% among 650,000; in the data active = activation above about 4.9%
FBW7 act – activators of human E3 ligase FBW7; Q969H0; AlphaScreen FBW7–phospho-cyclin E peptide binding, activator screen; normalized activity (activation), % at 26.1 µM; hit rate 0.13% among 650,000; AID 1259310; in the data active = normalized activity above about 1.9%;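 note: purified mutant Fbw7 with reduced substrate affinity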
Target sequence (Q969H0 whole entry, looked up): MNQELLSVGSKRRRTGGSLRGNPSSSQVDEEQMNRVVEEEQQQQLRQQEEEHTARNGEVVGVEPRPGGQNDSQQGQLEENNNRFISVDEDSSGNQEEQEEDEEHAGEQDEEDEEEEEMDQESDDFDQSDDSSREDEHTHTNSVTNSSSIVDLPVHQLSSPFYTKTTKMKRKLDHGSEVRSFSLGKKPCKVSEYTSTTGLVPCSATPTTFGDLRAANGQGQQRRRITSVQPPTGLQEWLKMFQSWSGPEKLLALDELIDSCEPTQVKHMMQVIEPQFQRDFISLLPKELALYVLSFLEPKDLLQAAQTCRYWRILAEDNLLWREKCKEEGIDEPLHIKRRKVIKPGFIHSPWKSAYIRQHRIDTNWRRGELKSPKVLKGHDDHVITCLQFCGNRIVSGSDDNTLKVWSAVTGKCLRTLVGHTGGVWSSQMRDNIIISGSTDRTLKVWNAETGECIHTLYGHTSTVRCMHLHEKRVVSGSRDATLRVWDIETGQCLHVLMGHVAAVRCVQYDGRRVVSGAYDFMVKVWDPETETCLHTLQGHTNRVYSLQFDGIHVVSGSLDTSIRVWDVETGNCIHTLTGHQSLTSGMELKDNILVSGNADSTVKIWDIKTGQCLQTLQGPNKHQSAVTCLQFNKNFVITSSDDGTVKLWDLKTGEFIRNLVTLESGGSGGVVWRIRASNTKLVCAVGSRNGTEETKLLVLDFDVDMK
MITF inh – inhibitors of human MITF; AID 1259374; inhibition, % at 2.6 µM; AlphaScreen MITF homodimerization, bead proximity signal; hit rate 0.91% among 650,000; in the data active = inhibition above about 50%
TEAD-YAP block – TEAD-YAP interaction inhibition | HEK-TIYL cells, TEAD-Gal4/YAP UAS-luciferase luminescence | inhibition, % at 9.12 µM | hit rate 1.4% among 640,000 | AID 1259422; in the data active = inhibition above about 32%
MITF inh conf – human MITF inhibition, confirmation | shares compounds with MITF inh | AlphaScreen MITF homodimerization, biotin/His-MITF beads | inhibition, % at 2.6 µM | hit rate 16% among 4,700 | AID 1259372;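 active = inhibition above a cutoff derived from the DMSO control wells, cut at about 28% in these data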;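 note: inhibitors lower the bead chemiluminescence by keeping MITF from dimerizing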
AlphaScreen DR – optically interferes with AlphaScreen signal in dose response. shares compounds with MITF inh. AlphaScreen optical interference counterscreen, cell-free. IC50, µM. hit rate 6% among 480. AID 1259373; call rule not given here
AS interf ctr – AlphaScreen optical interference, counter-screen; shares compounds with MITF inh; LysRS AlphaScreen counterscreen, signal interference, triplicate; inhibition, % at 2.6 µM; hit rate 7.6% among 4,700; AID 1259376;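 active = inhibition above a cutoff derived from the DMSO control wells, cut at about 30% in these data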
A number is an active result; n = inactive; x = not tested or not shown.

SMILES | GPR151 activ | FBW7 act | MITF inh | TEAD-YAP block | MITF inh conf | AS interf ctr | others
O=C(Cn1cc(C(=O)C2CC2)c2ccccc21)NCc1cccnc1 | n | n | n | n | x | x
CCN1CCc2c(OCC(=O)Nc3ccc(Br)cc3)cccc2C1=O | n | n | n | n | x | x
CCN(CC)c1ccc2cc(Cl)c(=O)oc2c1 | n | n | n | n | x | x
O=C(Cc1ccccc1)Nc1ccc(I)cc1F | n | n | n | n | x | x
COc1ccc(CN2CCN(Cc3ccccc3F)CC2)c(OC)c1 | n | n | 81.1 | n | n | n
COc1ccc(C(=O)CSc2ncn[nH]2)cc1C | n | n | 69 | n | n | n
NC(=O)C[n+]1ccc(NC(=O)c2ccccc2)cc1 | n | n | n | n | x | x
N#Cc1cc[n+](CC(=O)c2cccc([N+](=O)[O-])c2)cc1 | n | n | 63 | n | n | n
O=C(CNC(=O)c1ccc([N+](=O)[O-])cc1)OCC(=O)c1ccccc1 | n | n | n | n | x | x
COc1cccc2cc(C(=O)Nc3ccccc3)c(=Nc3ccc(F)cc3)oc12 | n | n | n | n | x | x
COc1cc(C=Nc2ccc(F)cc2)ccc1OC(C)=O | n | n | n | n | x | x
COc1cccc(C2C(C(=O)OC(C)C)=C(C)NC3=C2C(=O)CC(C)(C)C3)c1OC (centres undefined) | n | n | 64 | n | n | n
Cc1n[nH]c(C)c1NC(=O)CN1CCCCCC1 | n | n | 61.6 | n | n | n
CC(C)N(CCNc1nc(NC2CCN(Cc3ccccc3)CC2)nc2c1ncn2C1CCCCC1)C(C)C | n | n | 58.5 | n | n | n
O=C(Nc1cccnc1)c1ccc(Cl)c(Cl)c1 | n | n | n | n | x | x
CCc1ccc(Nc2ncnc3c2c(-c2ccccc2)cn3-c2ccc(Cl)cc2)cc1 | n | n | n | n | x | x
CCCCCC(=O)NNC(=O)c1ccc(-c2ccccc2)cc1 | n | n | 76.2 | n | n | n
COc1ccc(CCNc2nc(N3CCN(c4ccccn4)CC3)nc3c2ncn3-c2ccsc2)cc1 | n | n | n | n | x | x
CCOC(=O)c1ccc(-c2sc3nc(N4CCOCC4)c4c(c3c2N)CC(C)(C)OC4)o1 | n | n | n | n | x | x
O=C(c1ccsc1)N1CCOc2ccc(CN3CCN(c4ccccc4)CC3)cc2C1 | n | n | 73 | n | n | n
CC1CCCCC1NC(=O)Cn1ncn2c(cc3sccc32)c1=O (centres undefined) | n | n | n | n | x | x
COc1ccc(S(=O)(=O)N(CC(=O)O)c2cccc(Cl)c2)cc1 | n | n | n | n | x | x
O=C(CC1S/C(=N/N=C2\CSC(=O)N2)NC1=O)Nc1ccc(F)cc1 (centres undefined) | n | n | 61 | n | 49 | 99
COCCCNCCOc1c(C)cccc1C(C)(C)C | n | n | 81 | n | n | n
COc1ccc(C(=O)Nc2cc(C(=O)N(C)Cc3ccccc3)ccc2N2CC3CC(C2)c2cccc(=O)n2C3)cc1 (centres undefined) | n | n | 87 | n | n | n
SMILES | GPR151 activ | FBW7 act | MITF inh | TEAD-YAP block | MITF inh conf | AS interf ctr | others
CN(CCc1ccccn1)C(=O)c1ccc(F)cc1 | n | n | 77.2 | n | n | n
CCOc1ccc(OCC)c(S(=O)(=O)NCc2cccnc2)c1 | n | n | 57 | n | n | n
COc1nccnc1NS(=O)(=O)c1ccc(NC(=O)c2ccc([N+](=O)[O-])c(C)c2)cc1 | n | n | 59.2 | n | 34.3 | n | AlphaScreen DR=n
O=C(Cc1ccccc1)Nc1cnn(-c2cccc(C(=O)Nc3ccc(Cn4ccnc4)cc3)c2)c1 | n | n | n | n | x | x
O=C1CCCN1CCn1cnc2c(Nc3ccc4c(c3)OCO4)nc(N3CCN(c4ccccn4)CC3)nc21 | n | n | 76.2 | n | n | n
Cc1ccc(-c2cc(C(=O)Nc3ccccc3Cl)c3ccccc3n2)cc1 | n | n | n | n | x | x
O=C(c1cccc(Cl)c1)N1CCN(Cc2ccccc2Cl)CC1 | n | n | 58 | n | n | n
CCOC(=O)C1=C(N)Oc2cc(C)oc(=O)c2C1c1ccccc1F (centres undefined) | n | n | n | n | x | x
Cc1ccc(NC(=O)CC2S/C(=N\N=C3\CSC(=O)N3)NC2=O)cc1 (centres undefined) | n | n | 82.2 | n | 68.0 | 100.1
Cc1cccc(-n2ncc3c(Nc4ccccc4)ncnc32)c1 | n | n | n | n | x | x
COc1cc(OC)c(OC)cc1CN1CCN(Cc2cccc(Br)c2)CC1 | n | n | 73.2 | n | n | n
